Records with an inconclusive call do not appear. A call without a number means that no potency is given here. Some structures have more than one record in an assay (separate samples or runs), and their calls can disagree. The source made the active and inactive calls. Calls come from the whole dose curve; as a rule, active = well fitted activation curve with a large enough effect in the repeat runs; inconclusive = weak or mixed curves; inactive = flat fitted curve, though single readings scatter.
Assay: A CellTox Green Cytotoxicity Assay to monitor cytotoxicity in HepG2 cells - 32 hour (AID 1224883); note: nearly all actives have a fitted effect of over 50% in size
Conditions: CellTox Green fluorescence; series mostly up to 76.8 µM
Summary of the method: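 Nonlytic assay: viable cells exclude the dye, so fluorescence scales with cell death. HepG2 at 600 cells/well, compounds added after 5 h, signal read across 40 h.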
Potency is the fitted concentration of half-maximal effect.

Row | SMILES | Potency
1 | Cn1cc(C(=O)[C@@H]2CCc3nc[nH]c3C2)c2ccccc21 | inactive
2 | Cc1cc(C2CCCCC2)n(O)c(=O)c1 | inactive
3 | Cc1[nH]nc2c1N=C(c1ccccc1Cl)c1cc([N+](=O)[O-])ccc1N2 | inactive
4 | CC1=C(C(=O)OC(C)C)C(c2cccc([N+](=O)[O-])c2)C(C(=O)OC2CN(C(c3ccccc3)c3ccccc3)C2)=C(N)N1 (stereo not drawn) | 23.9 µM (active)
5 | CCCCc1oc2ccc(NS(C)(=O)=O)cc2c1C(=O)c1ccc(OCCCN(CCCC)CCCC)cc1 | 19 µM (active)
6 | OCCCCCCCCCCCCBr | inactive
7 | Cc1ccc(-n2nc(C(C)(C)C)cc2NC(=O)Nc2ccc(OCCN3CCOCC3)c3ccccc23)cc1 | inactive
8 | C/C(=C(/OCCOc1ccc(Cl)cc1)c1ccc(Cl)cc1Cl)n1ccnc1 | inactive
9 | NNc1nc(-c2ccc(N)cc2)cs1 | inactive
10 | Nc1nc2ccccc2n1Cc1ccc(F)cc1 | 23.9 µM (active)
11 | OCCN(CCO)c1nc(N2CCCCC2)c2nc(N(CCO)CCO)nc(N3CCCCC3)c2n1 | 23.9 µM (active)
12 | CCCCCCCCn1sc(Cl)c(Cl)c1=O | 12.3 µM (active)
13 | Clc1ccccc1C(c1ccccc1)(c1ccccc1)n1ccnc1 | 19.5 µM (active) and inactive
14 | [Cl][Au]([Cl])[Cl] | 11 µM (active)
15 | Oc1c(Cl)cc(Cl)c2cccnc12 | 9.52 µM (active)
16 | O=C(NOCC1CC1)c1ccc(F)c(F)c1Nc1ccc(I)cc1Cl | 0.0849 µM (active)
17 | O=C(N/N=C/c1ccccc1O)c1ccncc1 | inactive
18 | ON=C1CCCC1 | inactive

— PubChem BioAssay (Tox21)
